From PubChem BioAssay
Hits are enriched below; roughly 12% of the tested compounds scored in any of these assays.
Cycloheximide cs = Cycloheximide Counterscreen for Small Molecule Inhibitors of Shiga Toxin; cell reporter, cycloheximide protein synthesis inhibition counterscreen; max response, %; hit rate 12% among 300,000; in the data active = max response mostly above about 13%, no sharp cut-off; inactive = mostly below about 14%; note: read at 38.3 µM for the half of the compounds with a filed dose
Shiga toxin inh = A qHTS for Small Molecule Inhibitors of Shiga Toxin | Vero cells, Shiga toxin protein synthesis inhibition reporter | inhibition, % at 38.7 µM | hit rate 9.2% among 290,000; in the data active = inhibition mostly above about 28%, no sharp cut-off; inactive = mostly below about 43%
FMDV antiviral = High Throughput Screening for Foot and Mouth Disease Virus Antivirals; FMDV antiviral cell-based qHTS; Potency, µM (series often up to 57.9 µM), hits mostly inhibitors; hit rate 1.2% among 410,000; AID 1159524, 2015; calls by dose curve; tested in HEK293T cells; note: read-out not given here; nearly all actives have a fitted effect of over 45% in size
Sm TGR block = qHTS Assay for the Inhibitors of Schistosoma Mansoni Peroxiredoxins. Schistosoma mansoni thioredoxin glutathione reductase (TGR), Q962Y6. purified TGR, DTNB reduction, TNB absorbance 405 nm. Potency, µM (titrated, usually from 114 µM), actives largely listed as inhibitors. hit rate 3% among 360,000. AID 485364, 2010; active = well fitted inhibition curve with a large enough effect; inconclusive = small, poorly fitted or top-dose-only effect; inactive = no such curve, though single readings can be large or run the other way; note: nearly all actives have a fitted effect of over 60% in size
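TGR 20 nM + NADPH 100 uM (dispensed conc.), cpd preinc 15 min RT; start with NADPH (500 uM addition) then DTNB (15 mM addition). Kinetic TNB absorbance, 405 nm filter. Four-parameter Hill fit across titration.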
Each line names hits and unclear results; the compound was inactive in the other large screens.

CC1=C(C#N)C(=O)N(C2CCS(=O)(=O)C2)C(=O)/C1=C\c1ccc(C)o1 (stereo not drawn)	Sm TGR block 15.8µM (no result: FMDV antiviral)
Cc1ccc(/C=C/C(=O)NC2CCS(=O)(=O)C2)cc1 (stereo not drawn)	Cycloheximide cs 19.7, Sm TGR block inconclusive
COc1ccc2[nH]c(C)c(C(=O)CN3CC(C)OC(C)C3)c2c1 (stereo not drawn)	none
O=C(NC(=S)Nc1ccc(Cl)cn1)c1cccs1	Cycloheximide cs 63, Shiga toxin inh 99
O=c1c(Cl)c(Nc2cccc(Cl)c2)cnn1-c1nc2ccccc2s1	Cycloheximide cs 88, Shiga toxin inh 69, Sm TGR block inconclusive
CCC(c1nnnn1-c1ccc(OC)cc1)N1CCC(n2c(=O)[nH]c3ccccc32)CC1 (stereo not drawn)	none (no result: Cycloheximide cs, Shiga toxin inh, Sm TGR block)
COc1ccc(C2CC(c3ccccc3)Oc3cc(C)c(Cl)c(C)c32)cc1 (stereo not drawn)	none (no result: FMDV antiviral, Sm TGR block)
S=C(N/N=C/c1ccc2ncccc2c1)Nc1ccccc1	Cycloheximide cs 35.3, Shiga toxin inh 66.3
CC(C)(C)Cc1nnc(NC(=O)c2ccc3c(c2)OCO3)s1	Cycloheximide cs 43.8, Shiga toxin inh 48.3
CC(C)CN(CCCNC(=O)Cn1ncc2c3ccccc3n(C)c2c1=O)CC(C)C	none (no result: Cycloheximide cs, Shiga toxin inh)
CC(C)(C)NC(=S)NNC(=O)c1ccc2ncccc2c1	Cycloheximide cs 21, Shiga toxin inh 47
Cc1cc2c(cc1C)NC1=C(N2)OC(c2cccc(O)c2)C1=O (stereo not drawn)	Cycloheximide cs 7.4
COc1ccc2c(c1)OC(=O)CC2c1ccc2c(c1)OCO2 (stereo not drawn)	none (no result: FMDV antiviral, Sm TGR block)
CCOC(=O)CSc1nnc(NCC(=O)OC(C)C)c(=O)[nH]1	Sm TGR block 13µM
N/C(=N\NC(=O)c1ccc(F)cc1)c1cc2ccccc2oc1=O	none
Cc1nnc(N2CCN(c3ccccc3F)CC2)c2c1nnn2Cc1ccccc1	none (no result: Cycloheximide cs, Shiga toxin inh)
O=C(Nc1cccc(O)c1)C(=O)Nc1ccccn1	Cycloheximide cs 15.9
COc1cc(C)ccc1OCc1cc(C(=O)N2CCN(C3CCCCC3)CC2)no1	Cycloheximide cs 48, Shiga toxin inh 58
CCOC(=O)/C(=C\c1cccc(O)c1)c1nc2sc(C)c(C)c2c(=O)[nH]1	FMDV antiviral 11µM
O=C(N/N=C/c1cc2c(cc1Cl)OCO2)c1ccc2c(c1)OCCO2	Cycloheximide cs 42, Shiga toxin inh 70
CC(C)(C)c1ccc(OCC(=O)NCC2(N3CCOCC3)CCCCC2)cc1	FMDV antiviral inconclusive (no result: Cycloheximide cs, Shiga toxin inh)
CCC(=O)Nc1nc2ccc(NC(=O)COc3ccccc3)cc2s1	none
COc1ccc(C(=O)N2CCN(c3ccccc3OC)CC2)cc1	Sm TGR block inconclusive
O=C(/C=C/c1ccccc1O)c1ccccc1	none (no result: Cycloheximide cs, Shiga toxin inh, Sm TGR block)
NC(=O)c1c(NC(=O)c2cnccn2)sc2c1CCCC2	Cycloheximide cs 16
Cc1ccc(-n2ncc(C(=O)NCCCN3CCCCC3)c2C2CCN(C(=O)OC(C)(C)C)CC2)c(C)c1	none (no result: Cycloheximide cs, Shiga toxin inh)
COc1cccc2c1Oc1nc(-c3ccccc3)nc(SCC(=O)N3CCCCC3)c1C2	FMDV antiviral inconclusive (no result: Cycloheximide cs, Shiga toxin inh)
O=C(COC(=O)C1=COCCO1)Nc1ncc(C(F)(F)F)cc1Cl	Sm TGR block 100µM
O=C(CCN1C(=O)c2ccccc2C1=O)N1CCC(c2ccccc2)C1 (stereo not drawn)	Cycloheximide cs 21
CCOC(=O)COc1ccc2c3c(c(=O)oc2c1C)CCC3	Cycloheximide cs 15
Cc1ccccc1C(=O)Nc1ccc(C(=O)OCc2cc(=O)n3c4c(sc3n2)CCCC4)cc1	none (no result: Cycloheximide cs, Shiga toxin inh)
Cc1cc(OCc2nc(-c3cccnc3)no2)c(C)cc1Br	none
COc1cccc(-n2cc(C(=O)Nc3cccc(C(F)(F)F)c3)c3ccccc3c2=O)c1	none (no result: Cycloheximide cs, Shiga toxin inh)
COCCCNc1ncnc2c1cnn2-c1ccc(F)cc1	none (no result: Cycloheximide cs, Shiga toxin inh)
COC(=O)Cn1nnc(N2CCOCC2)n1	Cycloheximide cs 40
CCN(C/C=C/C#CC(C)(C)C)Cc1cccc(OCc2cc(-c3ccsc3)cs2)c1	Shiga toxin inh 30 (no result: FMDV antiviral, Sm TGR block)
COCc1ccc(C(=O)N2CCOc3c(cc(-c4cc(C)c5cccc(OC)c5n4)cc3OC)C2)o1	none (no result: Cycloheximide cs, Shiga toxin inh, Sm TGR block)
CC[C@H](C)C(N)C(=O)O (stereo partly drawn)	none (no result: FMDV antiviral, Sm TGR block)
COc1cccc(C(=O)/C=C/Nc2cc(C)ccc2O)c1	Cycloheximide cs 51, Shiga toxin inh 88
CSc1nnc(CNC(=O)/C=C/c2ccccc2Cl)n1-c1ccc(F)cc1	none (no result: Cycloheximide cs, Shiga toxin inh, Sm TGR block)
COc1ccccc1NC(=O)c1[nH]c(C)c(C(C)=O)c1C	Sm TGR block inconclusive
Cc1cnc(NC(=O)c2ccc(OCC3CCCO3)cc2)s1 (stereo not drawn)	none
Cc1ccc(NC2=C(N3CCOCC3)C(=O)c3ccccc3C2=O)cc1	Cycloheximide cs 47.1, Shiga toxin inh 71.7, Sm TGR block inconclusive (no result: FMDV antiviral)
